Screening results deposited in PubChem by several laboratories.
CSC inhib = blocks cancer stem cells | inhibition, % at 7.5 µM | cancer stem cell-like cells viability, luminescence | 300,000 compounds, 1.1% hits; in the data active = inhibition above about 75%; tested in HMLE shEcad cells
Beta cell apopt = beta cell apoptosis inhibition | INS-1E cytokine-induced death, ATP luminescence, 48 h; percent of positive-control rescue, neutral wells zero | protection from apoptosis, % (test concentration not listed) | 300,000 compounds, 0.8% hits;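 active = Every replicate reaches about 75%, or at least half do and their mean reaches it too, limit read from the data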;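 note: 0% = cytokine-treated negative control wells and 100% = positive control rescue; higher means more ATP so stronger rescue from cytokine killing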
MPTP inh = blocks calcium-induced mitochondrial swelling; isolated mouse mitochondria, Ca2+ swelling absorbance, 30 min; AID 602449; 360,000 compounds, 1.4% hits; inhibition, % at 10 µM;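 active = inhibition of 50% or more, scaled per plate between neutral and stimulator controls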;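 note: 0% = DMSO wells given calcium and 100% = 1 mM EGTA wells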
Calb FLC = affects C. albicans growth with fluconazole; C. albicans CaCi-2 (fluconazole-resistant clinical isolate) + fluconazole, Alamar Blue growth, 48 h; growth inhibition, % (test concentration not listed); 300,000 compounds, 0.57% hits; AID 1979;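 active = growth inhibition above about 58% in most replicates, limit read from the data, passing the limit was not always enough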;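 note: all wells also contain fluconazole at 8 µg/ml as a sub-toxic cotreatment; 0% = median of DMSO wells and 100% = median of geldanamycin control wells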
Mdm2 MdmX PPI = inhibitors of human Mdm2/MdmX interaction. O15151+Q00987. SaOS-2 split-luciferase Mdm2/MdmX complementation, luminescence. inhibition, % at 8 µM. 330,000 compounds, 3% hits;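 active = inhibition of at least 50% at 8 µM in the primary screen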
Target sequence (O15151 whole entry, looked up): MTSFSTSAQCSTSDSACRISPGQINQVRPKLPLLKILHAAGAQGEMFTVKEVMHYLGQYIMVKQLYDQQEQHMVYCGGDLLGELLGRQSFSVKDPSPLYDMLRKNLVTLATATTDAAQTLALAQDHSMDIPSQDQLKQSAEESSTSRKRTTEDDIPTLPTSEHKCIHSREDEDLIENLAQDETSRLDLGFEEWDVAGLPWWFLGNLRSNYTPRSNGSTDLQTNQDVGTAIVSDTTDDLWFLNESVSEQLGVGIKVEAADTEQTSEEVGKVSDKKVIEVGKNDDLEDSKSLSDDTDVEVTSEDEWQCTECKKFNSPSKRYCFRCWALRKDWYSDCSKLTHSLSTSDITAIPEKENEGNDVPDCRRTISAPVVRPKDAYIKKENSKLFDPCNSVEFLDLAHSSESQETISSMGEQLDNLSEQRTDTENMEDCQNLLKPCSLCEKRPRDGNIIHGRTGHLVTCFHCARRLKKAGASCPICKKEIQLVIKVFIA
Target sequence (Q00987 whole entry, looked up): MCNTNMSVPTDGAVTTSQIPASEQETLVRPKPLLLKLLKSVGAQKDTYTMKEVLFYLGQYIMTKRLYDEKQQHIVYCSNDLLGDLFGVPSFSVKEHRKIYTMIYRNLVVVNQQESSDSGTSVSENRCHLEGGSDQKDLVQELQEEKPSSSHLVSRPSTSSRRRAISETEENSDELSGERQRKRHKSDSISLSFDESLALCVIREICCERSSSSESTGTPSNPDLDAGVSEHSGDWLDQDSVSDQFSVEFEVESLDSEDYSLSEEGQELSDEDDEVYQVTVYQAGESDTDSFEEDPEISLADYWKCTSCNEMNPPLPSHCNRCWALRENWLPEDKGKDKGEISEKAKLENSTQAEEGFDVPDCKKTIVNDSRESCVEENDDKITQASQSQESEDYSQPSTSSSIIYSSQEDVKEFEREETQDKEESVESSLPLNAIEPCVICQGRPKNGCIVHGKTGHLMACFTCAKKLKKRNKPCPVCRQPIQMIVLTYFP
Mdm2 MdmX conf = confirmation of human Mdm2/MdmX interaction inhibitors; shares compounds with Mdm2 MdmX PPI; Mdm2-MdmX binding, luminescent assay; inhibition, % at 8 µM; 10,000 compounds, 55% hits; AID 489028; in the data active = inhibition above about 40%
Full FLuc ctr = full-length luciferase inhibition in Mdm2/MdmX counter-screen | shares compounds with Mdm2 MdmX PPI | inhibition, % at 8 µM | SaOS-2 full-length luciferase counterscreen, luminescence | 6,200 compounds, 77% hits | AID 504607;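 active = mean inhibition at 8 µM reaching about 37%, which flags the compound as non-specific, limit read from the data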;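 note: p53-null SaOS-2 cells with luciferase driven by a doxycycline-inducible promoter; compound on cells about two nights before reading with doxycycline added after day one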
* hit, by the source's call; / = no result given; + = active, no number. Most compounds without a hit are left out; they make up all but 4.8% or so of the library.

SMILES	CSC inhib	Beta cell apopt	MPTP inh	Calb FLC	Mdm2 MdmX PPI	Mdm2 MdmX conf	Full FLuc ctr
CCOC1=NN(c2ncc(C(F)(F)F)cc2Cl)C(=O)/C1=C/N(C)C	-5.4	-6.6	0.0	21.5	69.7*	-7.0	/
CN=C1S/C(=C\c2cc(C)n(-c3ccccc3F)c2C)C(=O)N1C	15.5	23.1	0.5	52.7	55.6*	39.5	99.6*
O=C(Cn1c(COc2ccc(Cl)cc2)nc2ccccc21)NCC(F)(F)F	/	/	5.2	1.5	-25.8	/	/
CO[C@H]1CN(C)C(=O)c2ccc(NC(=O)C3CCC3)cc2OC[C@H](C)N(Cc2ccccn2)C[C@@H]1C	/	/	3.5	/	/	/	/
C[C@@H]1CN([C@@H](C)CO)C(=O)CCCn2nncc2CO[C@H]1CN(C)S(=O)(=O)c1ccc(F)cc1	/	/	-0.1	/	/	/	/
Clc1cccc(Cl)c1Cn1cnc2c(N3CCCCCC3)ncnc21	50.4	19.9	1.6	16.7	78.5*	24.4	/
O=C(CCCN1C(=O)/C(=C/c2cccc(Br)c2)SC1=S)Nc1ccccn1	44.5	-20.8	2.0	13.8	69.0*	84.4*	31.0
Cc1nn(-c2cccc(Cl)c2)c(Cl)c1/C=N/NC(=O)c1cccs1	30.0	14.9	5.6	8.2	78.4*	53.5*	48.2*
C=CC[C@H](CC(=O)N(CCO)Cc1ccccc1)C(=O)NC[C@H](OC(=O)[C@@H](CC=C)Cc1ccc(F)cc1)c1ccccc1	31.2	13.0	0.2	/	70.7*	39.0	/
CCOC(=O)c1c(NC(=O)c2ccco2)sc2c1CCCC2	7.1	1.4	3.7	5.0	9.9	/	/
Cc1ccccc1/C=C/C(=O)c1ccc([N+](=O)[O-])o1	40.8	122.4*	/	15.8	100.3*	86.2*	54.8*
CC(C)C(=O)N1CCCC1(C)C(=O)NCc1ccc(Cl)cc1 (stereo not drawn)	/	/	-0.5	/	/	/	/
CSc1ccc(-c2cccc3nncn23)cc1	/	/	0.7	/	/	/	/
O=C(N/N=C/c1cc(Br)cc([N+](=O)[O-])c1O)c1ccc(NC(=O)c2ccc(F)cc2)cc1	41.7	46.2	17.3	7.8	56.0*	37.2	59.7*
CSCCC(NC(=O)c1ccco1)C(=O)N1CCN(C(c2ccccc2)c2ccccc2)CC1 (stereo not drawn)	/	/	-0.8	/	-2.5	/	/
CCN(CC)c1ccc(-c2nn3c(-c4ccccc4OC)nnc3s2)cc1	93.4*	57.1	17.7	47.9	76.3*	65.2*	73.0*
CCCCc1nnc(NC(=O)C2CCN(c3ncnc4sc(C)c(C)c34)CC2)s1	-7.1	/	0.7	2.5	-17.0	/	/
COc1ccc(S(=O)(=O)N2CCN(C(=O)CNC(=O)c3ccc4c(c3)OCO4)CC2)cc1	1.9	-4.3	-1.3	/	0.5	/	/
Cn1c(=O)c2cc(S(=O)(=O)Nc3cc(C(=O)O)cc(C(=O)O)c3)ccc2n(C)c1=O	-2.3	-2.3	1.5	27.5	5.0	/	/
Cc1oc2c(c1C(=O)NCc1cccnc1)C(=O)c1ccccc1C2=O	100.5*	/	/	-13.3	99.4*	97.8*	4.0
COc1ccc(S(=O)(=O)NCC(c2cccnc2)N2CCN(Cc3ccccc3)CC2)cc1C (stereo not drawn)	7.1	4.2	-1.9	1.9	18.6	/	/
Cc1ccc(C(=O)C[n+]2ccc3ccccc3c2)cc1	0.1	2.9	0.3	-31.0	17.2	/	/
CC(CN1CCN(CCOCCO)CC1)CN1c2ccccc2Sc2ccc(Cl)cc21 (stereo not drawn)	/	/	-1.5	/	/	/	/
C=CC[C@H](CC(=O)N(CCO)Cc1ccccc1)C(=O)N[C@H](COC(=O)[C@@H](CC=C)Cc1ccc(F)cc1)Cc1c[nH]c2ccccc12	7.9	0.9	1.6	/	85.9*	37.8	71.2*
CNC(=O)N(C1=NCC(C)(C)S1)c1ccc(F)c(Cl)c1	44.7	2.8	-0.8	-7.8	55.3*	34.1	82.1*
Cc1cccc2sc(N(CCN(C)C)C(=O)/C=C/c3cccs3)nc12	35.7	15.4	1.9	15.5	62.6*	31.4	/
O=C1CC(=O)N(C2CCCCC2)C(=O)N1c1ccccc1S(=O)(=O)Oc1ccccc1	/	/	0.0	/	/	/	/
O=C(CCN1C(=O)/C(=C/c2ccc(F)cc2)SC1=S)N[C@@H](CO)Cc1ccccc1	5.0	-44.6	2.2	/	82.1*	60.9*	37.3*
COc1cc2c3nnc(-c4ccc(F)cc4)c-3cn(Cc3cccc(F)c3)c2cc1OC	5.9	-1.9	3.3	/	89.2*	100.2*	50.4*
CCCCC(CCCC)=N/N=C/c1c(O)n(CC)c2cc(C3=NNC(=O)CC3)ccc12	-17.3	19.5	0.8	-1.3	58.1*	9.2	/
